In PubChem BioAssay AID1159580 (chemical genetic matrix, 2015):
Several values for one entry are separate records, joined by “and”; a condition that tells them apart may be missing. Equal values may be shown once. About 2,000 (36%) of roughly 5,500 compounds were called active. Another 18% or so got no clear call; they are omitted. Rule as the data show it: active = normalized growth mostly below about 0.91 (no sharp cut-off); inconclusive = no clear call, values can overlap the other calls; inactive = mostly above about 0.92. This is one part of the list.

Assay: chemical genetic growth profiling, strain panel (AID 1159580);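 also: tested at 20 µM; growth read once vehicle control cultures reached saturation at 30 °C; 1 = growth at the plate median or of vehicle wells; lower values mean less growth of the strain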
Conditions: S. cerevisiae deletion strains, growth OD

Measured: normalized growth

CC(=O)O[C@@H]1CC2C(C)(C)C(=O)C=C[C@]2(C)C2CC[C@@]3(C)[C@H](c4ccoc4)OC(=O)[C@H]4O[C@]43[C@@]21C (stereo partly drawn)
inactive: locus YAL021C, strain ccr4, hits give low values 1.03 | locus YAL026C, strain drs2, hits give low values 0.99 | locus YAL030W, strain snc1, hits give low values 0.997 | locus YBL061C, strain skt5, hits give low values 1.01 | locus YBR009C, strain hhf1, hits give low values 0.981 | locus YBR021W, strain FUR4, hits give low values 0.983 | locus YBR023C, strain chs3, hits give low values 1.01 | locus YBR171W, strain sec66, hits give low values 0.982 | locus YBR229C, strain ROT2, hits give low values 0.997 | locus YBR231C, strain swc5, hits give low values 1 | locus YBR279W, strain paf1, hits give low values 1.01 | locus YCL011C, strain gbp2, hits give low values 0.994 | locus YCL016C, strain dcc1, hits give low values 1.02 | locus YCL029C, strain bik1, hits give low values 0.999 | locus YCL061C, strain MRC1, hits give low values 0.972 | locus YCL069W, strain vba3, hits give low values 0.968 | locus YCR088W, strain abp1, hits give low values 0.98 | locus YDL005C, strain med2, hits give low values 0.981 | locus YDL035C, strain GPR1, hits give low values 1 | locus YDL040C, strain nat1, hits give low values 0.998 | locus YDL074C, strain BRE1, hits give low values 0.988 | locus YDL101C, strain DUN1, hits give low values 1.01 | locus YDL134C, strain PPH21, hits give low values 0.997 | locus YDL185W, strain tfp1, hits give low values 1.01 | locus YDL192W, strain arf1, hits give low values 0.991 | locus YDR001C, strain nth1, hits give low values 0.972 | locus YDR069C, strain doa4, hits give low values 1 | locus YDR101C, strain arx1, hits give low values 0.984 | locus YDR137W, strain rgp1, hits give low values 0.95 | locus YDR159W, strain sac3, hits give low values 0.949 | locus YDR162C, strain NBP2, hits give low values 0.996 | locus YDR195W, strain ref2 1.02 | locus YDR297W, strain sur2, hits give low values 1.01 | locus YDR318W, strain mcm21, hits give low values 0.994 | locus YDR334W, strain swr1, hits give low values 1.02 | locus YDR335W, strain msn5, hits give low values 1.02 | locus YDR388W, hits give low values 0.994 | locus YDR392W, strain spt3, hits give low values 0.831 | locus YDR502C, strain sam2, hits give low values 0.981 | locus YEL003W, strain gim4, hits give low values 0.95 | locus YEL037C, strain rad23, hits give low values 0.973 | locus YEL061C, strain CIN8 (second series), hits give low values 0.973 | locus YEL061C, strain CIN8, hits give low values 0.996 | locus YER015W, strain faa2, hits give low values 1.01 | locus YER016W, strain bim1, hits give low values 1 | locus YER110C, hits give low values 0.997 | locus YER111C, strain swi4, hits give low values 0.985 | locus YER155C, strain BEM2 (second series), hits give low values 1 | locus YER155C, strain BEM2, hits give low values 1 | locus YER167W, strain BCK2, hits give low values 1.01 | locus YFR010W, strain ubp6, hits give low values 0.966 | locus YGL078C, strain dbp3, hits give low values 0.994 | locus YGL086W, strain mad1, hits give low values 1.01 | locus YGL167C, strain pmr1, hits give low values 1 | locus YGL173C, strain kem1, hits give low values 0.976 | locus YGL227W, strain vid30, hits give low values 0.961 | locus YGL240W, strain doc1, hits give low values 1.01 | locus YGL248W, strain PDE1, hits give low values 1 | locus YGL253W, strain hxk2, hits give low values 1.02 | locus YGR078C, strain PAC10, hits give low values 1.01 | locus YGR135W, strain pre9, hits give low values 0.998 | locus YGR252W, strain gcn5, hits give low values 0.993 | locus YHR013C, strain ard1, hits give low values 0.987 | locus YHR027C, strain rpn1, hits give low values 1.01 | locus YHR030C, strain SLT2, hits give low values 1.01 | locus YHR079C, strain IRE1 (second series), hits give low values 0.988 | locus YHR079C, strain IRE1, hits give low values 0.994 | locus YHR094C, strain hxt1, hits give low values 0.993 | locus YHR129C, strain ARP1, hits give low values 1 | locus YHR142W, strain chs7, hits give low values 0.987 | locus YHR200W, strain rpn10, hits give low values 0.997 | locus YIL066C, strain RNR3, hits give low values 1 | locus YIL073C, strain SPO22, hits give low values 0.969 | locus YIL125W, strain kgd1, hits give low values 0.994 | locus YIR030C, strain dcg1, hits give low values 0.989 | locus YJL092W, strain hpr5, hits give low values 0.992 | locus YJL095W, strain BCK1 (second series), hits give low values 1.02 | locus YJL095W, strain BCK1, hits give low values 0.983 and 0.999 | locus YJL115W, strain asf1, hits give low values 0.987 | locus YJL129C, strain trk1, hits give low values 0.928 | locus YJL134W, strain LCB3, hits give low values 1.01 | locus YJL154C, strain vps35, hits give low values 0.971 | locus YJL164C, strain tpk1, hits give low values 0.995 | locus YJL166W, strain qcr8, hits give low values 1 | locus YJL168C, strain set2, hits give low values 0.987 | locus YJL187C, strain SWE1 (second series), hits give low values 1.01 | locus YJL187C, strain SWE1, hits give low values 1.01 | locus YJR043C, strain POL32, hits give low values 1.01
